# High-throughput results deposited in PubChem BioAssay by several laboratories.
# In the library only some 22% were active in any assay of this set; here they are far more common.
# E-sel TNF inh – TNF alpha driven E-selectin expression inhibition; HUVEC TNFa-induced E-selectin immunofluorescence, high content; inhibition, % at 2 µM; hit rate 0.71% among 120,000;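 active = inhibition above the batch mean plus 3 SD, and confirmed as a hit on visual image review, cut at about 43% in these data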;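 note: 0% = TNF-stimulated DMSO wells and 100% = unstimulated control wells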
# cytoskel mod – modifiers of cytoskeleton assembly; HUVEC TNFa F-actin phalloidin imaging, high content; inhibition, % at 2 µM; hit rate 0.18% among 91,000;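 active = inhibition above the batch mean plus 3 SD and confirmed as a hit by visual image inspection, cut at about 30% in these data, passing the limit was not always enough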
# CYP2C19 inhib – human CYP2C19 inhibition. inhibition, % at 5 µM. CYP2C19 Supersomes, luciferin-H EGE luminescence, 30 min. P33261. hit rate 21% among 96,000. AID 778;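 active = CYP2C19 inhibition above a set limit at 5 µM in the primary screen, cut at about 50% in these data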;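 note: plate controls were negative control wells for no effect and 2.5 mM tranylcypromine positive control for full effect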
# CYP2C9 inhib – inhibitors of human CYP2C9; CYP2C9 Supersomes, luciferin-H conversion, luminescence; inhibition, % at 5 µM; hit rate 20% among 96,000;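 active = blocking of liver enzyme CYP2C9 beyond about 50% at 5 µM, limit read from the data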
# Target sequence (P11712 whole entry, looked up): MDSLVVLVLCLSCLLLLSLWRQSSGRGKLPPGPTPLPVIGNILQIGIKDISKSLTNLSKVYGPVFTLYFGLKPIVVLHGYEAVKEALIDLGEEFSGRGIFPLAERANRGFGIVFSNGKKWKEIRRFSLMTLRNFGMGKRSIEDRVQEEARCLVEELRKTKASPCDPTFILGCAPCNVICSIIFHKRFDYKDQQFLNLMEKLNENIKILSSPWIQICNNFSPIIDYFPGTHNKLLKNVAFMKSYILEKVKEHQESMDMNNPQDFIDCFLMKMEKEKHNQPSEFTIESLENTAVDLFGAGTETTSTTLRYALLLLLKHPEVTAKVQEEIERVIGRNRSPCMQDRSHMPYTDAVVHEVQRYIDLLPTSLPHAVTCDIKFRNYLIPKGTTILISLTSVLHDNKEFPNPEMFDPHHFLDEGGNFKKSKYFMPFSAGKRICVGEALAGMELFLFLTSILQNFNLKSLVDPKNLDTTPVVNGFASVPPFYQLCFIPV
# CYP2C19 act – cytochrome P450 2C19 (human) activation; 96,000 tested, under 10 active; activation factor at 5 µM; AID 1025; P33261; recombinant CYP2C19, luciferin-H EGE luminescence; active compounds read high; 0 = fully inhibited enzyme, 1 = untreated enzyme;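 active = activation factor of at least 2 at 5 µM in the primary screen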;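 note: 0 = wells with 2.5 mM tranylcypromine and 1 = vehicle-only wells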
# CYP2C9 act – activators of human CYP2C9 | P11712 | recombinant CYP2C9, luciferin-H conversion, luminescence; active compounds read high; factor 1 = untreated enzyme, 0 = blocked | activation factor at 5 µM | hit rate 1.4% among 96,000 | AID 1024;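 active = activation factor of 2 or more for CYP2C9 at a 5 µM dose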;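 note: 0 = sulfaphenazole-blocked wells and 1 = vehicle-only wells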
# * = called active by the depositor; . = not tested or not shown.
SMILES,E-sel TNF inh,cytoskel mod,CYP2C19 inhib,CYP2C9 inhib,CYP2C19 act,CYP2C9 act
COC(=O)[C@H](Cc1ccccc1)NC(=O)N1CCCCC1C (stereo partly drawn),-4,-38,-5,-2,1,1
CCC(CC)C(=O)Nc1cccc(-c2nc3ccccc3o2)c1,-5,8,59*,66*,0.4,0.3
CCN1CCN(C(c2ccc(F)cc2)c2nnnn2Cc2cccs2)CC1 (stereo not drawn),10,.,33,5,0.7,1
CCCN1C/C(=C/c2cccc([N+](=O)[O-])c2)C(=O)/C(=C/c2cccc([N+](=O)[O-])c2)C1,.,8,61*,44,0.4,0.6
CC(C)(C)NC(=O)Cn1cc(C#N)c2cc(Br)ccc21,17,-2,88*,21,0.1,0.8
O=C(Nc1nc2ccc([N+](=O)[O-])cc2s1)C1CCCO1 (stereo not drawn),7,.,.,.,.,.
Cc1ccc(C(=O)Nc2ccncc2)o1,6,8,73*,38,0.3,0.6
COc1cc2c(cc1NC(=S)Nc1cccc(C(F)(F)F)c1)oc1ccccc12,-13,-6,70*,79*,0.3,0.2
Cc1cc(C(=O)NCc2ccccc2)c(=O)[nH]c1C,.,43,18,34,0.8,0.7
COc1ccc(-c2cc(C(F)(F)F)nc(N3CCCCC3)n2)cc1OC,-7,-9,-2,5,1,1
CCOCCCNC(=O)c1ccc(CS(=O)(=O)Cc2ccccc2F)o1,5,-7,12,0,0.9,1
O=C(NCC1COc2ccccc2O1)Nc1ccccc1F (stereo not drawn),22,.,96*,85*,0,0.2
CCOC(=O)N1CCN(S(=O)(=O)c2ccc(C)c(C)c2)CC1,5,-16,41,-63,0.6,1.6
Cc1cccc(OCC(=O)Nc2cccc3nsnc23)c1,11,.,11,-8,0.9,1.1
O=C(CSCc1cnn(-c2ccccc2)c1-n1cccc1)N1CCN(Cc2ccccc2)CC1,0,2,89*,96*,0.1,0
CCOC(=O)C1=C(C)Nc2ncnn2C1c1ccc2c(c1)OCO2 (stereo not drawn),4,-13,50*,62*,0.5,0.4
CCOC(=O)c1sc2ncn(C(C)C(=O)OC)c(=O)c2c1C (stereo not drawn),-27,-1,57*,54*,0.4,0.5
COc1ccc(S(=O)(=O)N(C)CC(=O)NCc2cccnc2)cc1,13,-24,39,28,0.6,0.7
NC(=O)Cn1cc(C(=O)COc2ccccc2)c2ccccc21,50,.,.,.,.,.
COc1ccc(Br)cc1C(=O)Nc1ccccc1-c1ccccc1,4,9,31,17,0.7,0.8
CN(C(=O)c1ccncc1)c1nnc(-c2ccccn2)s1,-3,37,81*,99*,0.2,0
CCSc1nc(-c2ccc(OC)cc2)n(-c2nc3ccccc3s2)n1,6,.,12,54*,0.9,0.5
CCOC(=O)c1c(-c2ccsc2)csc1N,-6,-15,63*,24,0.4,0.8
COc1ccccc1-c1c(C)nn2c(N3CCN(c4ccccc4OC)CC3)cc(C)nc12,-23,-10,76*,50,0.2,0.5
Cn1c(SCC(=O)c2c(N)n(C)c(=O)n(C)c2=O)nnc1-c1ccccc1F,-26,.,.,.,.,.
SMILES,E-sel TNF inh,cytoskel mod,CYP2C19 inhib,CYP2C9 inhib,CYP2C19 act,CYP2C9 act
COCCn1nnnc1CN1CCN(c2cccc(C(F)(F)F)c2)CC1,.,-9,78*,46,0.2,0.5
COc1ccccc1-c1nnc(SCC(=O)Nc2c(Cl)cccc2Cl)o1,.,4,85*,74*,0.2,0.3
CCn1cc(C(=O)NCc2cccs2)c(=O)c2ccc(C)nc21,.,3,15,-3,0.9,1
FC(F)(F)c1ccccc1CN1CCN(C2CCCCCC2)CC1,-6,.,.,.,.,.
COC(=O)c1cn(Nc2ncc(C(F)(F)F)cc2Cl)c(=O)c2ccccc12,0,20,52*,35,0.5,0.7
CSc1ccc(/C=N/NC(=O)CN2CCN(Cc3ccccc3Cl)CC2)cc1,-5,.,.,.,.,.
CCOc1ccc(NC(=O)CN2C(=O)C3CC=CCC3C2=O)cc1 (stereo not drawn),-20,-16,-22,-13,1.2,1.1
Clc1ccccc1C(c1ccccc1)(c1ccccc1)n1ccnc1,-27,.,.,.,.,.
O=[N+]([O-])c1cccc(NC(=S)NCCc2ccccc2)c1,-1,.,.,.,.,.
Cc1sc2ncnc(NCCCn3ccnc3)c2c1C,11,8,92*,90*,0.1,0.1
COc1ccc(C(=O)NC(=S)Nc2nc(C)c(C(=O)N(C)C)s2)cc1,8,-2,-2,63*,1,0.4
CCCN(CCC)CCOc1cc(C)ccc1C(C)C,26,.,.,.,.,.
COC(=O)c1sc2ccccc2c1-n1cccc1C(=O)C(=O)Nc1ccc(OC)cc1,-4,.,42,101*,0.6,0
O=C(O)C1C2C=CC(C2)C1C(=O)OCC1CCCO1 (stereo not drawn),.,-4,19,25,0.8,0.8
CCCn1nc(C(=O)Nc2ccc(S(=O)(=O)Nc3nccs3)cc2)c2ccccc2c1=O,0,6,5,60*,0.9,0.4
O=C(c1cc(-c2cccs2)nc2ccccc12)N1CCN(c2ccccc2)CC1,36,.,.,.,.,.
CC1=C(C(=O)Nc2ccccc2F)C(c2ccsc2)C2=C(CC(c3ccccc3)CC2=O)N1 (stereo not drawn),30,-20,79*,6,0.2,0.9
COc1cc(S(=O)(=O)Nc2c(C)cc(C)cc2C)ccc1Cl,-5,-6,44,14,0.6,0.9
COc1ccc(C(=O)NC(=S)NCc2ccco2)cc1OC,19,-1,54*,70*,0.5,0.3
CC/C(=C\C1CCCCC1)C(NP(=O)(c1ccccc1)c1ccccc1)c1ccccc1 (stereo not drawn),-11,.,.,.,.,.
O=C(C1Cc2ccccc2CN1S(=O)(=O)c1ccc(F)cc1)N1CCCCCC1 (stereo not drawn),-5,21,5,0,0.9,1
COc1cccc(-n2nnnc2SCC(=O)NCc2ccco2)c1,-19,-37,13,-28,0.9,1.3
COc1ccc(NC(=S)Nc2ncccc2C)c(OC)c1,3,-16,76*,14,0.2,0.9
COC(=O)CN(CCc1ccccc1)S(=O)(=O)c1ccc(OC)c(OC)c1,4,1,99*,32,0,0.7
O=c1oc(-c2cccs2)nc2sc3c(c12)CCC3,-26,.,34,20,0.7,0.8
CN(C)CC(=O)N1c2ccccc2CCc2ccc(NC(=O)c3ccc(N)cc3)cc21,29,2,5,42,1,0.6
CC1(C)Cc2c(ccc3ccccc23)C(=O)N1,7,-8,19,-52,0.8,1.5
